# Screening data: PubChem, National Center for Advancing Translational Sciences (NCATS)
# ClpP mod: qHTS Assay for Activators of ClpP; Potency, µM (series often up to 57.5 µM), without a hit: top-dose activity change, negative = active; purified B. subtilis ClpP, FRET peptide cleavage, 20 min; AID 651965, 2013; 1.9% of 340,000 active; active means well fitted falling curve with a large enough effect; inconclusive means small, poorly fitted or top-dose-only effect; inactive means no such curve, though single readings can be large or run the other way; further: the source files actives as falling curves though it sought activators and does not explain the sign; nearly all actives have a fitted effect of over 65% in size
# Target sequence (P80244 whole entry, looked up): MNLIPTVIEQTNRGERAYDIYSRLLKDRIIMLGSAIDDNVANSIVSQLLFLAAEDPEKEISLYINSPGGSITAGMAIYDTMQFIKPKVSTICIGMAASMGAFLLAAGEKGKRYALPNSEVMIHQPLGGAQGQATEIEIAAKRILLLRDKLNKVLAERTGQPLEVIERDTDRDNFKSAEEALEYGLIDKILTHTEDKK
#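 FRET quenching reversal measured ClpP activation: 10 microg/mL B. subtilis ClpP at pH 8 with the FRET-FV decapeptide, read at 430 nm after 320 nm excitation. The 20-min minus 0-min signal was scaled between DMSO/no-enzyme wells and ADEP (5.8 microM final).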
# TDP1 inh: TDP1 (human) enzyme inhibition; recombinant TDP1, AlphaScreen DNA substrate cleavage; Potency, µM (doses to about 130 µM), for the others: at the highest dose activity change, negative = inhibition, most hits filed as inhibitors; 0.28% of 350,000 active; AID 485290; further: on the % scale 0 is the no-effect control and ±100 the full control effect; nearly all actives have a fitted effect of over 40% in size
#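 E. coli-derived human Tdp1, 1 nM final. Cpd preinc 15 min RT; substrate 15 nM final, 5 min RT; AS bead mix 10 ug/ml final, 10 min RT. Signal loss = tyrosine-FITC cleavage. No-enzyme wells = max signal.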
# Rango release inh: inhibitors of RanGTP-induced Rango-importin beta complex dissociation; Potency, µM (series often up to 46.1 µM), for inactives: at the top dose activity change, negative = inhibition; O95149+P62826; 0.071% of 340,000 active; Biochemical FRET Rango-importin beta, RanGTP-induced dissociation; calls by dose curve; further: % of control where 0% means no effect; nearly all actives have a fitted effect of over 45% in size
#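 Rango/importin beta premix (0.1/0.25 uM final), PBS + 1 mM DTT + 0.02% Tween-20 + 0.1% BSA; cpd 5 min RT; FRET pre-read; + RanGTP-RCC1 (0.6 uM Ran, 2 mM GTP, 0.2 uM RCC1); 45 min RT; FRET post-read, ex 430, em 486/530 nm.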
# TSG101-PTAP inh: blocks PTAP/TSG101 interaction to inhibit HIV-1 budding; Fluorescence polarization, FITC-PTAP peptide / Tsg101 binding; Potency, µM (highest dose often 115 µM), without a hit: at the top dose activity change, negative = inhibition, actives largely listed as inhibitors; 340,000 tested, under 10 active; AID 493005; active means well fitted inhibition curve with a large enough effect in the main read-out, with a control signal flat, not every such curve was filed as active; inconclusive means small, poorly fitted or top-dose-only effect, or effect the other way, or a change in a side signal; inactive means no such curve, though single readings can be large or run the other way; further: % of control where 0% means no effect
# Target sequence (Q99816 whole entry, looked up): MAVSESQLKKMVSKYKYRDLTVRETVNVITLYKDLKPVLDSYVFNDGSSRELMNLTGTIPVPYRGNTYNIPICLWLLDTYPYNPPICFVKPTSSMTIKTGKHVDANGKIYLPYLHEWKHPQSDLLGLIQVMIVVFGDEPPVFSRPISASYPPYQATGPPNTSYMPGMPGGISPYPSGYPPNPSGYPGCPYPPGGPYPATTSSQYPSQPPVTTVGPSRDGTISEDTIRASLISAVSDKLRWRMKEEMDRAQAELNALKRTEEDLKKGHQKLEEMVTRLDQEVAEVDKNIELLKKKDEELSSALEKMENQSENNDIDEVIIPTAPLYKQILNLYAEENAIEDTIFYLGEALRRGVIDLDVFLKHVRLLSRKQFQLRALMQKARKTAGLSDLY
#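 FP read-out: FITC-PTAP peptide, 50 nM final, binding Tsg101 binding domain, 10 uM final; 20 min, r.t.; 10 mM HEPES pH 7.5, 0.15 M NaCl, 0.01% Tween 20, 3 mM EDTA, 0.1 mM TCEP.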
# Rango-impB inh: Rango-importin beta binding inhibition; Q14974; 0.031% of 340,000 active; Potency, µM (titrated, usually from 92.2 µM), for the others: at the highest dose inhibition of complex formation; Rango CFP/YFP FRET sensor + importin beta, 45 min; calls by dose curve;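 further: 0% = DMSO wells and 100% = buffer wells lacking importin beta; nearly all actives have a fitted effect of over 15% in size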
#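 Inhibition scored from the CFP 486 nm/YFP 530 nm FRET ratio 45 min after adding 0.125 microM importin beta to 50 nM Rango biosensor preincubated 5 min with compound (room temperature, PBS with DTT, Tween-20, BSA). No-importin wells as positive control.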
# 12-LOX inh: blocks human arachidonate 12S-lipoxygenase. purified 12hLO, xylenol orange hydroperoxide absorbance. Potency, µM (highest dose often 108 µM), for the others: at the top dose activity change, negative = inhibition, most hits filed as inhibitors. 1.1% of 580,000 active. AID 1671190; further: on the % scale 0 is the no-effect control and ±100 the full control effect
#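 Hydroperoxide product was detected by ferrous iron/xylenol orange as the 573 to 405 nm absorbance ratio. Arachidonic acid at 40 uM (final) was turned over for 30 min at room temperature by 150 nM human 12hLO, pH 7.0 Hepes buffer, after 15 min compound preincubation.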
# * marks the source's active call; other numbers are inactive results; ? = inconclusive; · = no result shown; [ ] = another dose, or the depositor's remark. Only some compounds are listed: those with a hit (about 2.4% of all), similar ones and a draw of the others. Unless noted, the call rests on the fitted dose curve; in most records, active means well fitted curve in the direction sought with a large enough effect; inconclusive means small, poorly fitted or top-dose-only effect, or another doubt; inactive means no such curve, though single readings can be large; an effect the other way counts as inactive or inconclusive. Potency means the concentration at half of the fitted maximal effect.
SMILES,ClpP mod,TDP1 inh,Rango release inh,TSG101-PTAP inh,Rango-impB inh,12-LOX inh
Cc1nc(Nc2nc3ccccc3s2)ncc1C(=O)Nc1cccc(C(F)(F)F)c1,·,·,·,·,·,3%
Cc1ccc(CN2CCOc3ccc(C(C)(O)COc4ccccc4)cc3C2)o1 (stereo not drawn),·,·,·,·,·,1%
CN(C)CC(NC1CCC2(CCNCC2)CC1)c1ccccc1 (stereo not drawn),·,·,·,·,·,49%
O=C1CC2(CCN(C(=O)c3ccc(C(F)(F)F)cc3)CC2)Oc2ccccc21,·,·,·,·,·,1%
N#C/C(=C\c1cn(Cc2cccc(F)c2)c2ccccc12)C(N)=O,·,·,·,·,·,-27%
Cc1cccc(C(=O)NNC(=S)NC(=O)c2ccc(C(C)(C)C)cc2)c1,·,·,·,·,·,18µM*
Cc1cnn(C(=O)c2cc(-c3ccccc3)nc3ccccc23)c1,18%,-12%,-5%,-2%,?,-25%
CCCCNS(=O)(=O)c1ccc(OC)c2ncccc12,28µM*,2%,-10%,-5%,-1%,-2%
COc1ccc(C2C=C(C)Nc3nc(SC)nn32)cc1 (stereo not drawn),?,7%,18µM*,-4%,?,?
COC12CC(=O)C(C(C)=O)=C(O)C1(C)c1c(O)c(C)c(O)c(C(C)=O)c1O2 (stereo not drawn),·,·,·,·,·,40µM*
COC1=C(OC)C(=O)C(Sc2ccc3ccccc3c2)=CC1=O,-1%,·,-6%,-1%,0%,2µM*
Cc1nn(-c2ccccn2)c2nc(-c3cccs3)cc(C(=O)NCc3ccco3)c12,13µM*,9%,-17%,-3%,-3%,8%
OC(CNc1ccnc2cc(Cl)ccc12)CNC1CCCCC1 (stereo not drawn),28µM*,·,8%,-1%,-2%,-14%
COc1c(N2CCN(C(=S)Nc3ccccc3)C(C)C2)c(F)cc2c(=O)c(C(=O)O)cn(C3CC3)c12 (stereo not drawn),·,0%,·,·,·,·
Cc1ccc(C(=O)N2CCn3c(nn(-c4ccncc4)c3=O)C2)cc1,·,·,·,·,·,41%
O=C(NCC1(N2CCOCC2)CCCC1)c1cnn(-c2nccc(-c3cccs3)n2)c1C1CC1,·,·,·,·,·,38%
CN(C)C(=O)c1ccc(-c2nc(N3CCOCC3)c3ccccc3n2)cc1,·,·,·,·,·,45µM*
O=C(O)c1ccc(NC(=S)NC(=O)c2cccc(COc3ccccc3)c2)cc1,1%,8%,-10%,-6%,-1%,7.9µM*
O=C(O)/C(=C/c1ccc(Cl)c([N+](=O)[O-])c1)c1ccc(S(=O)(=O)N2CCCCC2)s1,·,·,-8%,-10%,1%,25µM*
Cc1ccc(NS(=O)(=O)c2ccc3c(c2)oc(=O)n3C)cc1,-2%,·,2%,-3%,4%,-20%
COc1cc(C2Nc3ccccc3C(=O)N2Cc2ccco2)ccc1O (stereo not drawn),4%,4%,·,·,·,·
CC1CCN(C(=O)COC(=O)c2n[nH]c3ccccc23)CC1,28µM*,2%,3%,0%,0%,-1%
CN(C)c1ccnc(-n2cccc2/C=N/OCc2ccccc2)c1C#N,14µM*,-1%,12%,-1%,5%,?
CCOC(=O)C1=C(O)/C(=C\c2cc(C)n(-c3ccc(F)cc3)c2C)N=C1C,·,0%,?,2%,?,35µM*
Cc1ccc(NC(=O)c2ccccc2NS(=O)(=O)c2ccc(F)cc2)cc1S(=O)(=O)N1CCCCC1,32µM*,3%,9%,-1%,-1%,-5%
SMILES,ClpP mod,TDP1 inh,Rango release inh,TSG101-PTAP inh,Rango-impB inh,12-LOX inh
COc1ccccc1-c1cc2c(ccn2C)c(C(=O)NCCc2ccccn2)n1,·,·,·,·,·,55%[176 µM]
Cc1ccc(C(=O)CSc2cc(C)[nH]c(=O)n2)cc1,-1%,-6%,-14%,0%,?,?
Cc1oc(-c2ccccc2)nc1C(=O)NCCN1CCOCC1,·,·,·,·,·,11%
COc1ccc2[nH]c(=O)c(CN(Cc3cccnc3)Cc3nnnn3CC3CCCO3)cc2c1 (stereo not drawn),3%,-1%,-2%,-2%,0%,6%
COc1ccc(-c2cc(C(=O)N3CCCC3)c3ccccc3n2)cc1,4%,1%,5%,-4%,0%,0%
CC(=O)Nc1ccc2c(COC(=O)CC3Sc4ccccc4NC3=O)cc(=O)oc2c1 (stereo not drawn),·,20µM*,-8%,0%,-2%,-21%
CCOC(=O)N1CCC(NC(=O)c2ccc3c(c2)N(C)CCS3)CC1,28µM*,5%,9%,-10%,-2%,?
Cc1sc2ncnc(Sc3ccccc3C(=O)Nc3ccc(Br)cc3)c2c1C,-8%,8%,0%,-2%,2%,10µM*
CC(=O)N1CCOc2ccc(S(=O)(=O)NCc3ccc(F)cc3)cc21,-1%,45µM*,10%,-1%,-3%,12%
CCc1cccc(NC(=S)Nc2cccc3ccccc23)c1,4%,6%,-15%,0%,-1%,45µM*
COc1cc2cc(CN(CCCO)S(=O)(=O)c3ccccc3)c(=O)[nH]c2cc1OC,13µM*,4%,9%,-7%,-3%,5%
Cc1ccc2[nH]c(=O)c(CN(CCO)C(=O)N(C)C)cc2c1,28µM*,·,4%,-7%,0%,15%
CC1(C)CC(NC(=S)Nc2ccccc2)CC(C)(CNC(=S)Nc2ccccc2)C1 (stereo not drawn),·,·,·,·,·,28µM*
Cc1ccc(C(=O)/C=C/c2ccc(-c3ccc(C)c(Cl)c3)o2)cc1,·,·,·,·,·,14µM*
Cc1ccc(-c2c(C(=O)N/N=C/c3ccc(OC(C)C)cc3)nnn2-c2nonc2N)cc1,28µM*,5%,-6%,-6%,1%,8%
Cc1cc(C)c2nc(N3C(=O)C(O)=C(C(=O)c4ccco4)C3c3cccc(O)c3)sc2c1 (stereo not drawn),0%,5%,4.1µM*,-9%,?,25µM*
OC1(CN2CCC(c3nc(-c4ccccc4)no3)CC2)CNCCOC1 (stereo not drawn),·,·,·,·,·,-19%
CC(=O)c1cccc(OCc2coc(-c3cccc(F)c3)n2)c1,·,·,·,·,·,-21%
CCN(Cc1ccc(OCc2ccccc2)cc1)C(=O)c1ccc2c(c1)OCO2,·,·,·,·,·,5%
